Active and inactive are the calls of the source. The calls were made as follows: active = hit-call score of the fitted dose curve at least 0.9, where 1 is the maximum; inactive = score below 0.9.
How the values were obtained:
[1] = read-out: Matrix Metallopeptidase 1 (MMP1), MMP1 (gene 4312); assay: BSK_hDFCGF_MMP1: BioMAP Diversity Plus: hDFCGF Assay for Matrix Metallopeptidase 1 (MMP1) Biomarker Activity (AID 2283064); settings: primary human foreskin fibroblasts; actives raise or lower the signal
How it was run: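 Primary human foreskin fibroblasts exposed to chemicals for 24 h; MMP1 measured by ELISA. Cytotoxicity tracked by SRB staining in parallel cultures; bidirectional fit relative to DMSO.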

[2] = read-out: Vascular cell adhesion molecule 1 (VCAM1), VCAM1 (gene 7412); assay: BSK_hDFCGF_VCAM1: BioMAP Diversity Plus: hDFCGF Assay for Vascular cell adhesion molecule 1 (VCAM1) Biomarker Activity (AID 2283065); settings: primary human foreskin fibroblasts; actives raise or lower the signal;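 as to AC50: VCAM-1 protein level quantified by ELISA after 24 h chemical exposure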
How it was run: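 ELISA read-out of VCAM-1 on human skin fibroblasts, 24 h post-dose; gain or loss of signal fitted bidirectionally against DMSO baseline.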

[3] = read-out: Plasminogen activator inhibitor-1 (PAI1), SERPINE1 (gene 5054); assay: BSK_hDFCGF_PAI1: BioMAP Diversity Plus: hDFCGF Assay for Plasminogen activator inhibitor-1 (PAI1) Biomarker Activity (AID 2283066); settings: primary human foreskin fibroblasts; actives raise or lower the signal
How it was run: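 PAI-1 levels, determined by ELISA, served as the endpoint in human foreskin fibroblast cultures exposed to compound for 24 h, with DMSO as baseline.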

[4] = read-out: Intercellular Adhesion Molecule 1 (ICAM1), ICAM1 (gene 3383); assay: BSK_KF3CT_ICAM1: BioMAP Diversity Plus: KF3CT Assay for Intercellular Adhesion Molecule 1 (ICAM1) Biomarker Activity (AID 2283067); settings: primary human keratinocytes with fibroblasts; actives raise or lower the signal
How it was run: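 ELISA readout of ICAM-1; KF3CT human skin co-culture (keratinocytes + foreskin fibroblasts), 24 h post-dose; gain/loss fit vs DMSO baseline.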

[5] = read-out: Interferon-gamma inducible Protein 10 (IP10), CXCL10 (gene 3627); assay: BSK_KF3CT_IP10: BioMAP Diversity Plus: KF3CT Assay for Interferon-gamma inducible Protein 10 (IP10) Biomarker Activity (AID 2283068); settings: primary human keratinocytes with fibroblasts; actives raise or lower the signal
How it was run: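 Signal is secreted/surface IP-10 by ELISA in a human primary skin co-culture of keratinocytes and foreskin fibroblasts, taken 24 h post-dosing; DMSO served as negative control.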

[6] = BSK_KF3CT_SRB: Viability Assessment in the BioMAP Diversity Plus: KF3CT Assay (AID 2283069); settings: primary human keratinocytes with fibroblasts;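 also: total protein by sulforhodamine B staining as a cytotoxicity measure; read 24 h after compound addition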
How it was run: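 Human keratinocyte and foreskin fibroblast co-culture exposed to chemical for 24 h. Total protein measured in parallel cultures by 0.1% sulforhodamine B staining after 10% TCA fixation, read at 560 nm; bidirectional fit relative to DMSO.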

[7] = read-out: Interleukin-1 alpha (IL1a), IL1A (gene 3552); assay: BSK_KF3CT_IL1a: BioMAP Diversity Plus: KF3CT Assay for Interleukin-1 alpha (IL1a) Biomarker Activity (AID 2283070); settings: primary human keratinocytes with fibroblasts; actives raise or lower the signal
How it was run: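 Primary human keratinocyte plus foreskin fibroblast co-culture, dosed and measured at 24 h in 96-well plates. IL-1a level quantified by ELISA; bidirectional fit relative to DMSO.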

[8] = read-out: TIMP metallopeptidase inhibitor 2 (TIMP2), TIMP2 (gene 7077); assay: BSK_KF3CT_TIMP2: BioMAP Diversity Plus: KF3CT Assay for TIMP metallopeptidase inhibitor 2 (TIMP2) Biomarker Activity (AID 2283071); settings: primary human keratinocytes with fibroblasts; actives raise or lower the signal
How it was run: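 Keratinocyte–fibroblast co-culture, 24 h exposure; TIMP-2 ELISA, DMSO-normalised bidirectional fit. Parallel SRB (0.1%, TCA-fixed, 560 nm) total-protein staining gauges cytotoxicity.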

[9] = read-out: Transforming growth factor beta 1 (TGFb1), TGFB1 (gene 7040); assay: BSK_KF3CT_TGFb1: BioMAP Diversity Plus: KF3CT Assay for Transforming growth factor beta 1 (TGFb1) Biomarker Activity (AID 2283072); settings: primary human keratinocytes with fibroblasts; actives raise or lower the signal
How it was run: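 Signal changes in either direction, relative to DMSO, define activity here. TGF-b1 is read by ELISA from a human keratinocyte-fibroblast co-culture 24 h post-dose.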

[10] = read-out: C-C motif chemokine 2 (Homo sapiens) (UniProt P13500); assay: BSK_KF3CT_MCP1: BioMAP Diversity Plus: KF3CT Assay for Monocyte Chemoattractant Protein 1 (MCP1/CCL2) Biomarker Activity (AID 2283073); settings: primary human keratinocytes with fibroblasts; actives raise or lower the signal
How it was run: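 KF3CT skin co-culture (keratinocytes/foreskin fibroblasts), 24 h post-dose; MCP-1 by ELISA; gain/loss of signal fit bidirectionally vs DMSO baseline.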

[11] = read-out: Matrix Metallopeptidase 9 (MMP9), MMP9 (gene 4318); assay: BSK_KF3CT_MMP9: BioMAP Diversity Plus: KF3CT Assay for Matrix Metallopeptidase 9 (MMP9) Biomarker Activity (AID 2283074); settings: primary human keratinocytes with fibroblasts; actives raise or lower the signal;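 as to AC50: MMP9 protein level quantified by ELISA in the co-culture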
How it was run: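 Human keratinocyte and foreskin fibroblast co-culture exposed to chemicals for 24 h; MMP9 biomarker measured by ELISA, bidirectional fitting relative to DMSO; cytotoxicity tracked by SRB total protein staining in parallel cultures.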

[12] = read-out: urokinase plasminogen activator (uPA), PLAU (gene 5328); assay: BSK_KF3CT_uPA: BioMAP Diversity Plus: KF3CT Assay for urokinase plasminogen activator (uPA) Biomarker Activity (AID 2283075); settings: primary human keratinocytes with fibroblasts; actives raise or lower the signal
How it was run: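 Primary human keratinocyte/foreskin fibroblast co-culture exposed to chemical; uPA measured by ELISA at 24 h. Bidirectional fit versus DMSO, with parallel SRB total-protein staining for cytotoxicity.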

[13] = read-out: CD40, CD40 (gene 958); assay: BSK_LPS_CD40: BioMAP Diversity Plus: LPS Assay for CD40 Biomarker Activity (AID 2283076); settings: primary human HUVEC with PBMC; actives raise or lower the signal
How it was run: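 ELISA readout of CD40 in HUVEC/PBMC co-culture (BSK_LPS system), 24 h post-dosing; bidirectional curve fit, DMSO baseline; parallel SRB total-protein staining for cytotoxicity.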

[14] = read-out: E-selectin (Homo sapiens) (UniProt P16581); assay: BSK_LPS_Eselectin: BioMAP Diversity Plus: LPS Assay for Eselectin Biomarker Activity (AID 2283077); settings: primary human HUVEC with PBMC; actives raise or lower the signal
How it was run: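 ELISA readout of E-selectin, 24 h post-dose, HUVEC + PBMC co-culture (LPS system). Gain or loss of signal vs DMSO baseline, bidirectional fit.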

[15] = read-out: Interleukin-8 (IL8), CXCL8 (gene 3576); assay: BSK_LPS_IL8: BioMAP Diversity Plus: LPS Assay for Interleukin-8 (IL8) Biomarker Activity (AID 2283078); settings: primary human HUVEC with PBMC; actives raise or lower the signal
How it was run: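 HUVEC + PBMC co-culture, LPS-activated; test chemicals dosed, IL-8 read by ELISA at 24 h. Bidirectional curve fit vs DMSO baseline (gain or loss of signal).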

[16] = BSK_LPS_SRB: Viability Assessment in the BioMAP Diversity Plus: LPS Assay (AID 2283079); settings: primary human HUVEC with PBMC;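 also: total protein by sulforhodamine B absorbance as a cytotoxicity measure; measured one day after compound addition; fitted in both directions against DMSO so loss or gain of signal counts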
How it was run: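 HUVEC + PBMC co-culture, LPS-stimulated; compound 24 h. 10% TCA fix, 0.1% SRB stain, A560. Bidirectional fit vs DMSO.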

[17] = read-out: Interleukin-1 alpha (IL1a), IL1A (gene 3552); assay: BSK_LPS_IL1a: BioMAP Diversity Plus: LPS Assay for Interleukin-1 alpha (IL1a) Biomarker Activity (AID 2283080); settings: primary human HUVEC with PBMC; actives raise or lower the signal
How it was run: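 HUVEC/PBMC co-culture, LPS system; 24 h after dosing; IL-1a by ELISA; gain or loss of signal fitted bidirectionally vs DMSO baseline.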

[18] = read-out: Monocyte Chemoattractant Protein-1 (MCP1), CCL2 (gene 6347); assay: BSK_LPS_MCP1: BioMAP Diversity Plus: LPS Assay for Monocyte Chemoattractant Protein-1 (MCP1) Biomarker Activity (AID 2283081); settings: primary human HUVEC with PBMC; actives raise or lower the signal;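 as to AC50: secreted MCP-1 protein quantified by ELISA in culture supernatant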
How it was run: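 ELISA read-out of MCP-1 after 24 h chemical dosing of a human umbilical vein endothelial cell/peripheral blood mononuclear cell co-culture stimulated with LPS. Gain or loss of signal fitted relative to DMSO controls.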

[19] = BSK_LPS_PGE2: BioMAP Diversity Plus: LPS Assay for Prostaglandin E2 (PGE2) Biomarker Activity (AID 2283082); settings: primary human HUVEC with PBMC; actives raise or lower the signal;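 as to AC50: secreted prostaglandin E2 measured by ELISA in LPS-stimulated co-culture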
How it was run: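 Endpoint derived from bidirectional curve fitting versus DMSO of ELISA-measured PGE2 in LPS-stimulated human primary vascular co-culture (HUVEC with PBMC) harvested at 24 h.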

[20] = read-out: Macrophage colony-stimulating factor (MCSF), CSF1 (gene 1435); assay: BSK_LPS_MCSF: BioMAP Diversity Plus: LPS Assay for Macrophage colony-stimulating factor (MCSF) Biomarker Activity (AID 2283083); settings: primary human HUVEC with PBMC; actives raise or lower the signal
How it was run: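 HUVEC + PBMC co-culture (human primary), 24 h post-dose; M-CSF by ELISA; gain/loss of signal fitted bidirectionally vs DMSO baseline.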

Measured: AC50

Chain of E-selectin (Homo sapiens) (P16581 whole entry, looked up): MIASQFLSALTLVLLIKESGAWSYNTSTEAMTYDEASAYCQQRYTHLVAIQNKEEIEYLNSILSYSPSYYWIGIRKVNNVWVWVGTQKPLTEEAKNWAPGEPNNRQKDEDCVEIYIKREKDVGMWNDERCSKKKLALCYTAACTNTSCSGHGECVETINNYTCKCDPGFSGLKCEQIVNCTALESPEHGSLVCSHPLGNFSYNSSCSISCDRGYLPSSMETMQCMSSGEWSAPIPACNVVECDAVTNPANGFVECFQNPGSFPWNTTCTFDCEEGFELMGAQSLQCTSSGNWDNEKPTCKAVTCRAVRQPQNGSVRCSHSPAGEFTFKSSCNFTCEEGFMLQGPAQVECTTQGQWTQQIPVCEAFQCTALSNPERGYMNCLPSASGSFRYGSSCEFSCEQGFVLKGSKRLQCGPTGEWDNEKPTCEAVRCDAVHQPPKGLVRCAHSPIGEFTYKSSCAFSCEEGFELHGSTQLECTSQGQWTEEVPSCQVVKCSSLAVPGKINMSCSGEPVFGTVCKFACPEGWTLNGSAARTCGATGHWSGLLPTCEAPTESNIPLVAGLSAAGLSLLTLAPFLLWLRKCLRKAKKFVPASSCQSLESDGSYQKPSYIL

CCCCOC(=O)c1ccc(O)cc1
active: [19] 20 µM
inactive: all other assays above

CCCC(=O)OCCC(C)C
inactive: all assays above

CC(C)(C)c1csc(-c2cc3cc(OCc4ccccc4CC(=O)O)ccc3o2)n1
active: [1] 14.5 µM | [2] 10.1 µM | [3] 11.3 µM | [4] 24.3 µM | [5] 9.6 µM | [6] 12.6 µM | [7] 33 µM | [8] 20.3 µM | [9] 10.8 µM | [10] 20 µM | [11] 13.7 µM | [12] 20.7 µM | [13] 20.7 µM | [14] 30.9 µM | [16] 20.9 µM | [17] 20.5 µM | [18] 22.6 µM | [20] 27.2 µM
inactive: [15] | [19]

CC(O)CC(C)(C)O (centres undefined)
inactive: all assays above

CC1=CC(=O)/C(=C(/C)O)C(=O)O1
active: [10] 0.396 µM | [17] 20 µM
inactive: all other assays above

CO[C@H]1/C=C/O[C@@]2(C)Oc3c(C)c(O)c4c(O)c(c(/C=N/N5CCN(C)CC5)c(O)c4c3C2=O)NC(=O)/C(C)=C\C=C\[C@H](C)[C@H](O)[C@@H](C)[C@@H](O)[C@@H](C)[C@H](OC(C)=O)[C@@H]1C
not listed: [1]
inactive: all other assays above

CCCCCCCCN(C)CCCCCCCC
inactive: all assays above

O=C(O)Cc1cc(I)c(Oc2ccc(O)c(I)c2)c(I)c1
active: [1] 19.4 µM | [3] 10.4 µM | [5] 26.8 µM | [6] 25.5 µM | [9] 29.9 µM | [11] 20 µM
inactive: all other assays above

O=CCCCC=O
active: [1] 31.6 µM | [2] 20.7 µM | [3] 34 µM | [4] 33.6 µM | [5] 33 µM | [6] 34.1 µM | [7] 31.2 µM | [8] 26.2 µM | [9] 29.6 µM | [10] 32 µM | [11] 24.9 µM | [12] 32 µM | [17] 32.9 µM | [20] 37.3 µM
inactive: [13] | [14] | [15] | [16] | [18] | [19]

CN1C(=O)CC[C@H]1c1cccnc1
inactive: all assays above

c1ccc2ccccc2c1
inactive: all assays above

Cc1ccc2oc(CN(Cc3ccccc3)C(=O)Nc3c(F)cc(F)cc3F)c(-c3ccc(Cl)cc3)c2c1
active: [3] 0.999 µM | [8] 26.4 µM
inactive: all other assays above

— PubChem BioAssay (EPA / NIEHS)
